Activity calls are given as the source filed them. Rule for the calls: active = hit-call score of the fitted dose curve at least 0.9, where 1 is the maximum; inactive = score below 0.9.

Read-out in assay [1]: Matrix Metallopeptidase 9 (MMP9), MMP9 (gene 4318)
The assay is described as follows: BSK_KF3CT_MMP9: BioMAP Diversity Plus: KF3CT Assay for Matrix Metallopeptidase 9 (MMP9) Biomarker Activity (AID 2283074).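 For AC50: MMP9 protein level quantified by ELISA in the co-culture.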 Conditions: primary human keratinocytes with fibroblasts; actives raise or lower the signal. A digest of the protocol:
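ELISA read-out of MMP-9 at 24 h post-dosing in a co-culture of human skin keratinocytes and foreskin fibroblasts. Gain or loss of signal was fitted in both directions against DMSO.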

Read-out in assay [2]: E-selectin (Homo sapiens) (UniProt P16581)
Briefly: BSK_LPS_Eselectin: BioMAP Diversity Plus: LPS Assay for Eselectin Biomarker Activity (AID 2283077). Conditions: primary human HUVEC with PBMC; actives raise or lower the signal. The method, boiled down:
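Human umbilical vein endothelial cells co-cultured with PBMC under LPS stimulation; cell-surface E-selectin measured by ELISA 24 h after dosing. Change in either direction versus DMSO, with SRB total-protein staining in parallel cultures for cytotoxicity.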

Assay [3] in a line: BSK_LPS_SRB: Viability Assessment in the BioMAP Diversity Plus: LPS Assay (AID 2283079).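 Note: total protein by sulforhodamine B absorbance as a cytotoxicity measure; measured one day after compound addition.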 The following applies: primary human HUVEC with PBMC. The method, boiled down:
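Co-culture of human umbilical vein endothelial cells and PBMC, read 24 h after dosing. Total protein by 0.1% SRB staining after 10% TCA fixation, absorbance at 560 nm; bidirectional fit against DMSO.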

Read-out in assay [4]: Interleukin-1 alpha (IL1a), IL1A (gene 3552)
Briefly: BSK_LPS_IL1a: BioMAP Diversity Plus: LPS Assay for Interleukin-1 alpha (IL1a) Biomarker Activity (AID 2283080). Conditions: primary human HUVEC with PBMC; actives raise or lower the signal. The method, boiled down:
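Human umbilical vein endothelial cells co-cultured with PBMC and stimulated with LPS; IL-1a measured by ELISA 24 h after dosing. Bidirectional fitting against DMSO; cytotoxicity checked by SRB staining in parallel cultures.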

Read-out in assay [5]: Monocyte Chemoattractant Protein-1 (MCP1), CCL2 (gene 6347)
The assay is described as follows: BSK_LPS_MCP1: BioMAP Diversity Plus: LPS Assay for Monocyte Chemoattractant Protein-1 (MCP1) Biomarker Activity (AID 2283081). The following applies: primary human HUVEC with PBMC; actives raise or lower the signal. A digest of the protocol: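 Human umbilical vein endothelial cells co-cultured with PBMC, LPS-stimulated; secreted MCP-1 measured by ELISA 24 h after compound addition. Bidirectional curve fitting against DMSO baseline; SRB total-protein staining in parallel cultures for cytotoxicity.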

Read-out in assay [6]: Transforming growth factor beta 1 (TGFb1), TGFB1 (gene 7040)
Briefly: BSK_KF3CT_TGFb1: BioMAP Diversity Plus: KF3CT Assay for Transforming growth factor beta 1 (TGFb1) Biomarker Activity (AID 2283072). The following applies: primary human keratinocytes with fibroblasts; actives raise or lower the signal. The method, boiled down: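 ELISA quantifies TGF-b1 at 24 h post-dose in a primary human skin co-culture of keratinocytes and fibroblasts, with gain or loss judged against DMSO. Parallel SRB total-protein staining flags overt cytotoxicity.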

Read-out in assay [7]: urokinase plasminogen activator (uPA), PLAU (gene 5328)
Briefly: BSK_KF3CT_uPA: BioMAP Diversity Plus: KF3CT Assay for urokinase plasminogen activator (uPA) Biomarker Activity (AID 2283075). Conditions: primary human keratinocytes with fibroblasts; actives raise or lower the signal. A digest of the protocol:
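Skin co-culture (keratinocytes + foreskin fibroblasts), human primary; 24 h post-dose; uPA by ELISA; gain/loss fit vs DMSO baseline.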

Read-out in assay [8]: Interleukin-8 (IL8), CXCL8 (gene 3576)
Briefly: BSK_LPS_IL8: BioMAP Diversity Plus: LPS Assay for Interleukin-8 (IL8) Biomarker Activity (AID 2283078). The following applies: primary human HUVEC with PBMC; actives raise or lower the signal. The method, boiled down:
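Human umbilical vein endothelial cells co-cultured with PBMC, LPS-stimulated, exposed to compound for 24 h. IL-8 quantified by ELISA; fitted in both directions against DMSO, with SRB total-protein staining of parallel cultures for cytotoxicity.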

Read-out in another assay: CD40, CD40 (gene 958)
Briefly: BSK_LPS_CD40: BioMAP Diversity Plus: LPS Assay for CD40 Biomarker Activity (AID 2283076). The following applies: primary human HUVEC with PBMC; actives raise or lower the signal. A digest of the protocol:
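HUVEC plus PBMC co-culture stimulated with LPS; CD40 quantified by ELISA 24 h after compound dosing. Fitting was bidirectional relative to DMSO. SRB staining of parallel cultures flagged overt cytotoxicity.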

Read-out in assay [9]: C-C motif chemokine 2 (Homo sapiens) (UniProt P13500)
The assay is described as follows: BSK_KF3CT_MCP1: BioMAP Diversity Plus: KF3CT Assay for Monocyte Chemoattractant Protein 1 (MCP1/CCL2) Biomarker Activity (AID 2283073). The following applies: primary human keratinocytes with fibroblasts; actives raise or lower the signal. A digest of the protocol: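 Human keratinocyte–foreskin fibroblast co-culture; MCP-1 measured by ELISA 24 h after dosing. Bidirectional fit vs DMSO; cytotoxicity tracked by SRB total protein in parallel cultures.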

E-selectin (Homo sapiens), sequence (P16581 whole entry, looked up): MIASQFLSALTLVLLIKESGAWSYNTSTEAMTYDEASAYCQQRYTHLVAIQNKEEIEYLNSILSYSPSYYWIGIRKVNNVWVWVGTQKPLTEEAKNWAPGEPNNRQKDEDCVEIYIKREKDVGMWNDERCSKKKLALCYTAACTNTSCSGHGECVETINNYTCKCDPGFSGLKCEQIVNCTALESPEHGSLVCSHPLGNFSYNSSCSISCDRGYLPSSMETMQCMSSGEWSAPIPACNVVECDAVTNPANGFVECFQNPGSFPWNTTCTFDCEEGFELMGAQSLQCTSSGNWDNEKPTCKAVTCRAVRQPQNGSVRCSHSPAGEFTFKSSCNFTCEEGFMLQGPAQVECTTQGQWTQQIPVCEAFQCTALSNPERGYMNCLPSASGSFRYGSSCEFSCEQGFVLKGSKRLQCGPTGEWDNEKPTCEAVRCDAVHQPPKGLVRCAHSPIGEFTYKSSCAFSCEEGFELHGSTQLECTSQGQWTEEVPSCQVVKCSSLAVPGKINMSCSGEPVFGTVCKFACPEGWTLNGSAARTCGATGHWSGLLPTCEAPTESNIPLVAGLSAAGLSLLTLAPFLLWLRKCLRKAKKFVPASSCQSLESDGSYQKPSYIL

As for `FC(F)C(F)(F)COCC1CO1` (stereo not given), the result in assay [1], in [2], in [3], in assay [4] and in assay [5] was inactive.

Take `Nc1ccn([C@@H]2O[C@H](CO)[C@@H](O)[C@@H]2O)c(=O)n1`: the result in assay [6], in assay [1], in [2], in assay [3], in [4] and in assay [5] was inactive.

Turning to `FC(F)(F)COC(OCC(F)(F)F)OCC(F)(F)F`, the result in assay [1], in assay [2], in assay [3] and in assay [4] was inactive.

As usually defined, the AC50 is the concentration giving half of the maximal activity seen. Consider `CCN(CC)C(=S)SSC(=S)N(CC)CC`, for which the AC50 in assay [1] is 14.2 µM (active); in [7], 14.8 µM (active); in assay [2], 34.8 µM (active); in assay [8], 29.7 µM (active); in assay [3], 31.1 µM (active).

Turning to `NC(=O)N(O)[C@@H]1COc2cc(OCc3ccccc3)ccc21`, the outcome in [6] was “inactive”; in [1], “inactive”; in the assay with CD40, CD40 (gene 958) it was “inactive”; in assay [2], “inactive”; in assay [8] it was “inactive”; in assay [3], “inactive”. The result in assay [4] was inactive.

On to `CC1(C)C(=O)N(Cl)C(=O)N1Cl`, for which the outcome in [6] was “inactive”; in [1] it was “inactive”; in the assay with CD40, CD40 (gene 958) it was “inactive”; in [2] it was “inactive”; in assay [8] it was “inactive”; in assay [3], “inactive”. Moreover, the outcome in assay [4] was inactive.

For the compound `CCOc1ccc2[nH]cc(C(=O)NCc3ccccc3)c(=O)c2n1`, the outcome is “inactive” in [6]; “inactive” in assay [1]; “inactive” in the assay with CD40, CD40 (gene 958); “inactive” in assay [2]; “inactive” in [3]; “inactive” in assay [4]. The outcome in assay [5] was inactive.

As for `OC(O)(C(F)C(O)(O)C(F)(F)F)C(F)(F)F`, the outcome in assay [9], in [1], in [7], in assay [2], in [3] and in assay [4] was inactive.

Take `CCc1cccc(CC)c1N`: the outcome is “inactive” in [6]; “inactive” in assay [1]; “inactive” with CD40, CD40 (gene 958); “inactive” in [2]; “inactive” in [3]; “inactive” in [4].

For `OCCC(F)(F)C(F)(F)C(F)(F)C(F)(F)F`, the result in [9], in assay [1], in [2], in assay [8], in assay [3] and in assay [4] was inactive.

Regarding `C[Si](C)(C)C(F)(F)C(F)(F)C(F)(F)F`, the outcome in [9], in assay [1], in assay [7], in [2], in [3] and in assay [4] was inactive.

As for `OC[C@H]1O[C@@H]2O[C@H]3[C@H](O)[C@@H](O)[C@@H](O[C@H]4[C@H](O)[C@@H](O)[C@@H](O[C@H]5[C@H](O)[C@@H](O)[C@@H](O[C@H]6[C@H](O)[C@@H](O)[C@@H](O[C@H]7[C@H](O)[C@@H](O)[C@@H](O[C@H]1[C@H](O)[C@H]2O)O[C@@H]7CO)O[C@@H]6CO)O[C@@H]5CO)O[C@@H]4CO)O[C@@H]3CO`, the outcome in assay [6] was “inactive”; in assay [1] it was “inactive”; with CD40, CD40 (gene 958), “inactive”; in assay [2] it was “inactive”; in [3], “inactive”; in assay [4] it was “inactive”.

Take `c1ccc(C(O[C@@H]2CCCN(CCc3ccc4c(c3)OCO4)C2)c2ccccc2)cc1`: the result in assay [6], in [2] and in [5] was inactive. Moreover, the concentration at half-maximal activity (AC50) in [1] was 32.2 µM (active); in the assay with CD40, CD40 (gene 958) it was 29.1 µM (active); in assay [8], 20 µM (active); in assay [3], 26.3 µM (active); in assay [4], 12.5 µM (active).

Regarding `CCCCCCCCCCCCCCO`, the outcome in [6] and in assay [1] was inactive. In addition, the half-maximal activity concentration (AC50) in assay [8] was 34 µM (active); in assay [3], 30.7 µM (active); in [4], 30.2 µM (active).

`CCCCCCCCN(C)C`: the outcome in assay [6] was “inactive”; in assay [1] it was “inactive”; with CD40, CD40 (gene 958), “inactive”; in assay [2], “inactive”; in [3], “inactive”; in [4] it was “inactive”.

Take `O=S(=O)(O)CCC(F)(F)C(F)(F)C(F)(F)C(F)(F)C(F)(F)C(F)(F)F`: the result in assay [1], in [2], in assay [3] and in [4] was inactive.

`CCCC(CCC)C(=O)O`: the outcome in assay [6], in assay [1], in assay [2], in [3], in assay [4] and in assay [5] was inactive.

For `O=C(O)c1ccc2c(c1)nc(C(=O)NC1CCN(C3CC3)CC1)n2Cc1cc(-c2ccc(Cl)s2)on1`, the outcome in assay [6], in assay [1], in assay [2], in assay [3], in assay [4] and in assay [5] was inactive.

With `FC(F)=C(F)C(F)(F)C(F)(F)C(F)(F)C(F)(F)C(F)(F)C(F)(F)F`, the outcome in assay [9] was “inactive”; in [1], “inactive”; in assay [7], “inactive”; in the assay with CD40, CD40 (gene 958), “inactive”; in assay [2] it was “inactive”; in assay [8], “inactive”. The result in assay [3], in [4] and in assay [5] was inactive.

With `FC(F)(F)C(F)(F)C(F)(F)C(F)(F)C(F)(F)C(F)(F)I`, the outcome in assay [1], in assay [7], in assay [2], in [3] and in assay [4] was inactive.

For `O=S(=O)(O)c1ccc(N=Nc2c(O)ccc3cc(S(=O)(=O)O)ccc23)cc1`, the outcome was “inactive” in [6]; “inactive” in [1]; “inactive” in the assay with CD40, CD40 (gene 958); “inactive” in assay [2]; “inactive” in assay [3]; “inactive” in assay [4]. Further, the outcome in assay [5] was inactive.

Consider `NCC(F)(F)C(F)(F)C(F)(F)C(F)(F)F`, for which the outcome in assay [1], in assay [7], in assay [2], in assay [8], in assay [3] and in [4] was inactive. In [5], the result was inactive.

In the case of `Cc1cccc(O)c1C`, the outcome was “inactive” in [6]; “inactive” in assay [1]; “inactive” with CD40, CD40 (gene 958); “inactive” in [2]; “inactive” in assay [8]; “inactive” in assay [3]. For the same compound, the outcome in assay [4] was inactive.

For the compound `O=C(Cl)C(F)(F)C(F)(F)C(F)(F)C(=O)Cl`, the outcome in [9] is “inactive”; in [1], “inactive”; in assay [7], “inactive”; in the assay with CD40, CD40 (gene 958) it was “inactive”; in assay [2], “inactive”; in assay [8], “inactive”. Moreover, the result in assay [3], in [4] and in assay [5] was inactive.

The values above are taken from PubChem BioAssay (EPA / NIEHS).
